Tgondii IFNg: blocks Toxoplasma gondii growth in the presence of IFN-gamma; Toxoplasma gondii growth in IFN-gamma-treated host cells; active compounds read low; activity change, negative = inhibition, % (concentration not given with the values); 69,000 tested, 3.8% active; in the data active means activity change below about -70%, passing the limit was not always enough;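 further: host cells are HeLa cells infected with Toxoplasma gondii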
The depositor's hits bear a star; i = inactive; ! = not confirmed by another sample. Only a selection was taken, and hits are over-represented in it overall.

SMILES	Tgondii IFNg
CCS(=O)(=O)NC1CC2(CCN(c3ccccc3)CC2)c2ccccc21 (configuration not stated)	14
Cc1ccc(Sc2cccc3nc(N)nc(N)c23)cc1	-108*
CNc1ccnc(N2CCN(Cc3cnc(C(C)C)nc3)CC2)n1	0
Cc1cc(C)c2c(=O)n(Cc3nc(-c4ccccc4C)oc3C)c(=O)n(Cc3ccco3)c2n1	-1
CCn1cc(S(=O)(=O)N2CCCCC2c2ccc(F)cc2)cn1 (configuration not stated)	-7
Cc1cnn(Cc2nc(-c3ccc(NC(=O)c4cccc(F)c4)cc3)oc2C)c1	-75*
Cc1[nH]c2ccccc2c1C(=O)CSc1nc2ccccc2o1	-39
Clc1nc2ccccc2c2[nH]c3ccccc3c12	-95*
O=C(NCCc1csc(-c2cccc(F)c2)n1)c1ccccc1Br	15
Cc1noc(C)c1S(=O)(=O)N1CCC(C(=O)NCCc2csc(-c3ccccc3)n2)CC1	-41
c1ccc(C(c2ccccc2)c2nc(CSc3nnnn3-c3ccccc3)no2)cc1	-21
CCN1C(=O)CCc2cc(NS(=O)(=O)c3ccc(C4CCCCC4)cc3)ccc21	-95*
CCOCC1CN(Cc2cc(C)on2)Cc2cn(CC3CC3)nc21 (configuration not stated)	4
CNC(=O)CN1CCOCC2(C1)CN(Cc1ccn(C)n1)CCO2 (configuration not stated)	-1
CCCCN(C(=O)CNC(=O)c1cccs1)C(C(=O)NC1CCCC1)c1cccnc1 (configuration not stated)	-8
O=C(Nc1sc(NC(=O)c2cccs2)nc1-c1cccs1)c1ccccc1	2
COc1ccc(CCNC(=O)c2nnn(Cc3nc(-c4ccc(C)cc4)oc3C)c2C)cc1OC	16
CO[C@H]1CN(C)C(=O)c2cc(NC(=O)Nc3c(C)noc3C)ccc2OC[C@H](C)NC[C@H]1C	-1
Cc1c(C)c(C)c(S(=O)(=O)Nc2cc(-c3ccccc3)nn2CCC#N)c(C)c1C	-88*
CC(=O)N1CCC(C(=O)N2CCc3cc(-c4csc(C5CC5)n4)ccc32)CC1	45
Cc1cc2cc(NC(=O)c3nc4ccccc4n(C)c3=O)cc(Cl)c2o1	28
CCCC(=O)O[C@@]1(C(=O)COC(C)=O)CC[C@H]2[C@@H]3C[C@H](F)C4=CC(=O)C=C[C@]4(C)[C@]3(F)[C@H](O)C[C@@]21C	8
CCOC(=O)N1CCN(C(=O)c2nc(-c3ccc(C)cc3)n3c2CCCCC3)CC1	29
CC(C)Oc1ccc(C(=O)NCCc2csc(-c3ccc(Cl)cc3)n2)cc1	7
COc1ccc2c(c1)NC1(CCN(S(=O)(=O)c3cc(C)ccc3C)CC1)c1cccn1-2	-6
SMILES	Tgondii IFNg
O=C(Cn1ncc2c(N3CCN(c4ccccc4)CC3)ncnc21)NC1CC1	21
CCc1ccc(Nc2nc(C(=O)N3CCCCC3C)nc3ccccc23)cc1 (configuration not stated)	-57
CCS(=O)(=O)N1CCC2(CC(=O)N(c3cnn(C)c3)C2)C1 (configuration not stated)	5
CCCCNc1nc(-c2nnc(-c3ccc(C)cc3)o2)nc2ccccc12	-40
Cc1ccc(NC(=O)c2cc(-c3cnc(N4CCCC4)nc3)cn2CC2CC2)cn1	-22
OC(Cn1c(=NC2CCCCC2)sc2ccccc21)c1ccccc1 (configuration not stated)	-72*
COc1ccccc1-c1nc(Cn2ccn3nc(-c4cccs4)cc3c2=O)c(C)o1	51
Cc1cc(N2CCCC2c2[nH]ncc2C)nc(N)n1 (configuration not stated)	-6
CN(C)CCNC(=O)c1cc(-c2cnc(-c3cccc(F)c3)nc2)cn1C	-95*
O=c1[nH]c(Cc2ccccc2)nc2c1C1(CCCCC1)Cc1ccccc1-2	-3
CCOc1ccc(N(CC)Cc2cnc(C)nc2)cc1C(F)(F)F	236
CCSc1ncc(CN(C)Cc2n[nH]c3c2CCCC3)cn1	-54
Cc1oc(-c2ccccc2)nc1CSc1nc2c(c(=O)[nH]1)CN(Cc1ccccc1)CC2	-36
c1cncc(OC2CCN(Cc3nc(-c4cnccn4)no3)CC2)c1	-3
CC1CCN(S(=O)(=O)c2ccc3c(c2)CCC(=O)N3CC(=O)NCc2cccnc2)CC1	21
Cc1ccc(CNC2=NCCNC23CCN(S(=O)(=O)c2ccc(C)cc2C)CC3)cc1	-28
CCCCN(Cc1ccc(C(=O)NO)cc1)C(=O)Nc1ccccc1	-85*
Cc1nc2c(Cl)cc(Cl)cc2c2nc(N)nn12	-92*
Cc1cc(Nc2ccc(Br)cc2)nc(-c2ccccc2O)n1	-85*
c1ccc(Nc2cccc3c(Nc4ccccc4)cccc23)cc1	14
CCCS(=O)(=O)N1C[C@@H](c2nc(C)no2)C[C@@H]2OCC[C@@H]21	42
Cc1ccc2c(c1)NC1(CCN(S(=O)(=O)c3cccc(Cl)c3)CC1)c1cccn1-2	27
OC1CCC(Nc2ncc3nc(Nc4c(F)cc(F)cc4F)n([C@H]4CCOC4)c3n2)CC1 (some centres not stated)	-73*
O=C(C1CCCN(C2CCCCC2)C1)N1CCN(C2CCOCC2)CC1 (configuration not stated)	-1
COc1ccc(-c2nnc3sc(C4COc5ccccc5O4)nn23)cc1OC (configuration not stated)	-41
SMILES	Tgondii IFNg
Cc1ccc(CN2CCCC3(COCCN(c4cnccn4)C3)C2)s1 (configuration not stated)	-94*
CN(C)CCCN1c2ccccc2CCc2ccc(Cl)cc21	-70*!
Cc1cc(C)cc(NC(=O)C(=O)NCCc2csc(-c3cccc(F)c3)n2)c1	-92*
CC(C)OC(=O)c1cc(-n2cnnc2)ccc1Cl	0
O=c1[nH]c(=O)n([C@H]2C[C@H](O)[C@@H](CO)O2)cc1I	21
c1ccc(CNc2ncc(CN3CCC4(CCOCC4)CC3)cn2)cc1	83
CCOc1ccccc1NC(=O)c1nc(Nc2ccc(Cl)cc2)c2ccccc2n1	-64
COc1ccc(-c2nc3n(c(=O)c2C#N)CCCS3)cc1	44
Cc1cncc(C2CCCN(S(=O)(=O)c3cccs3)C2)n1 (configuration not stated)	-8
Cc1ccc(C2(O)CCN(C(=O)c3cnc(C(C)C)[nH]c3=O)CC2)nc1	1
Cc1nc2ccccc2n1Cc1ccccc1	-58
CCN(CC)C(=O)c1cc(=O)n(CC(=O)Nc2ccc3c(c2)OCO3)c2ccccc12	-32
CCOC(=O)c1cnc2ccc(C(=O)OC)cc2c1Nc1ccc2c(c1)OCCO2	-72*!
Cc1ccccc1NC(=O)c1nnn(Cc2nc(-c3ccc(OC(C)C)cc3)oc2C)c1C	-39
CCCN(C)C[C@@H]1Oc2cc(/C=C/c3ccccc3)ccc2S(=O)(=O)N([C@H](C)CO)C[C@@H]1C	9
CCOCC1CC2(CCN(C(=O)COc3ccc(C)cc3)CC2)CO1 (configuration not stated)	-27
CN1CC(=O)N(c2cccc(F)c2)CC12CCN(C(=O)c1cccs1)C2 (configuration not stated)	10
Cc1cc(C)c(S(=O)(=O)N2CCC[C@@H]2C(=O)NCCc2csc(-c3ccccc3)n2)cc1C	-12
CC[C@@]1(O)C(=O)OCc2c1cc1n(c2=O)Cc2cc3c(CN(C)C)c(O)ccc3nc2-1	-78*
FC(F)(F)c1cc2[nH]c(=S)[nH]c2cc1Cl	-93*
Nc1[nH]nc2nc3ccccc3nc12	9
CCOC(=O)c1sc2sc(C(=O)OCC)c(-c3ccco3)c2c1N	-35
O=C(O)Cc1ccc(CN2CCCC2c2nc3ccc(F)cc3[nH]2)cc1 (configuration not stated)	3
COc1ccccc1Nc1nnns1	12

Screening results deposited in PubChem by Broad Institute.
